# Data published in PubChem BioAssay (Tox21).
# Values without a mark were called inactive. Results filed as inconclusive are left out. Entries that show only a call come without a potency. Active and inactive are the calls of the source. Calls come from the whole dose curve; as a rule, active = well fitted curve in the direction sought with a large enough effect in the repeat runs; inconclusive = weak or mixed curves; inactive = no such curve, though single readings can be large; an effect the other way counts as inactive or inconclusive.
# Columns and labels:
# [1] = A CellTox Green Cytotoxicity Assay to monitor cytotoxicity in HEK293 cells - 40 hour (AID 1224871); note: nearly all actives have a fitted effect of over 45% in size; note: potency is the fitted concentration of half-maximal effect
# Procedure, shortened: (§1)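 Homogeneous no-lysis format: HEK293 cell suspension mixed with CellTox Green reagent, seeded, incubated 5 h at 37 C/5% CO2, then dosed by pintool with compound in DMSO.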
# [2] = qHTS RealTime-Glo MT Cell Viability Assay in HEK293 cells - 16 hour (AID 1224872); note: top concentration of the series differs between compounds; nearly all actives have a fitted effect of over 50% in size
# Procedure, shortened: (§2)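 Assay medium contained NanoLuc luciferase plus cell-permeant prosubstrate, added with HEK293 cells at 600 cells/well. After 5 h at 37 C/5% CO2 compounds were added; plates stayed at 37 C for 40 h with serial luminescence reads.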
# [3] = qHTS RealTime-Glo MT Cell Viability Assay in HepG2 cells - 8 hour (AID 1224873); note: nearly all actives have a fitted effect of over 55% in size
# Procedure, shortened: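 HepG2 cells mixed with RealTime-Glo MT reagents (NanoLuc plus cell-permeant prosubstrate) were seeded at 600 cells/well, incubated 5 h at 37 C/5% CO2, then pinned with compounds in DMSO; nonlytic luminescence tracked viability during 40 h treatment.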
# [4] = qHTS RealTime-Glo MT Cell Viability Assay in HEK293 cells - 40 hour (AID 1224874); conditions: RealTime-Glo luminescence; max response: active compounds read low; note: nearly all actives have a fitted effect of over 50% in size
# Procedure, shortened: (§3)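 Measured as luminescence from the same continuously cultured HEK293 wells at successive time points (0, 8, 16, 24, 32, 40 h) after compound addition. Reagent present from seeding; dosing at 5 h; incubation 37 C.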
# [5] = A CellTox Green Cytotoxicity Assay to monitor cytotoxicity in HEK293 cells - 24 hour (AID 1224875); note: series mostly up to about 77 µM; nearly all actives have a fitted effect of over 45% in size
# Procedure, shortened: as §1
# [6] = A CellTox Green Cytotoxicity Assay to monitor cytotoxicity in HepG2 cells - 16 hour (AID 1224876); note: nearly all actives have a fitted effect of over 45% in size
# Procedure, shortened: (§4)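 Fluorescent DNA-binding dye, 600 HepG2 cells/well, 5 h preincubation then compound in DMSO; same plates read at 0–40 h, 37 C.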
# [7] = qHTS RealTime-Glo MT Cell Viability Assay in HepG2 cells - 32 hour (AID 1224877); note: nearly all actives have a fitted effect of over 55% in size
# Procedure, shortened: (§5)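 qHTS, HepG2, 600 cells/well, RealTime-Glo (NanoLuc + prosubstrate) added with cells; 5 h preincubation; DMSO compound addition; 37 C; luminescence at 0/8/16/24/32/40 h.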
# [8] = A CellTox Green Cytotoxicity Assay to monitor cytotoxicity in HepG2 cells - 24 hour (AID 1224878); note: nearly all actives have a fitted effect of over 45% in size
# Procedure, shortened: as §4
# [9] = A CellTox Green Cytotoxicity Assay to monitor cytotoxicity in HepG2 cells - 40 hour (AID 1224879); note: nearly all actives have a fitted effect of over 40% in size
# Procedure, shortened: as §4
# [10] = qHTS RealTime-Glo MT Cell Viability Assay in HEK293 cells - 0 hour (AID 1224880)
# Procedure, shortened: as §3
# [11] = A CellTox Green Cytotoxicity Assay to monitor cytotoxicity in HEK293 cells - 32 hour (AID 1224881); note: nearly all actives have a fitted effect of over 40% in size
# Procedure, shortened: as §1
# [12] = A CellTox Green Cytotoxicity Assay to monitor cytotoxicity in HepG2 cells - 0 hour (AID 1224882); note: nearly all actives have a fitted effect of over 35% in size
# Procedure, shortened: as §4
# [13] = A CellTox Green Cytotoxicity Assay to monitor cytotoxicity in HepG2 cells - 32 hour (AID 1224883); note: nearly all actives have a fitted effect of over 50% in size
# Procedure, shortened: as §4
# [14] = A CellTox Green Cytotoxicity Assay to monitor cytotoxicity in HEK293 cells - 8 hour (AID 1224884); note: nearly all actives have a fitted effect of over 35% in size
# Procedure, shortened: as §1
# [15] = qHTS RealTime-Glo MT Cell Viability Assay in HepG2 cells - 16 hour (AID 1224885); note: nearly all actives have a fitted effect of over 50% in size
# Procedure, shortened: as §5
# [16] = qHTS RealTime-Glo MT Cell Viability Assay in HEK293 cells - 24 hour (AID 1224886)
# Procedure, shortened: as §2
# [17] = qHTS RealTime-Glo MT Cell Viability Assay in HEK293 cells - 8 hour (AID 1224887)
# Procedure, shortened: as §3
# [18] = A CellTox Green Cytotoxicity Assay to monitor cytotoxicity in HEK293 cells - 16 hour (AID 1224888); note: nearly all actives have a fitted effect of over 35% in size
# Procedure, shortened: as §1
# [19] = A CellTox Green Cytotoxicity Assay to monitor cytotoxicity in HepG2 cells - 8 hour (AID 1224890); note: nearly all actives have a fitted effect of over 45% in size
# Procedure, shortened: as §4
# [20] = qHTS RealTime-Glo MT Cell Viability Assay in HepG2 cells - 0 hour (AID 1224889); note: nearly all actives have a fitted effect of over 50% in size
# Procedure, shortened: as §5
structure (smiles),measurement,setting,value
CN1CCC(=C2c3ccccc3CCc3cccnc32)CC1,Potency,[1],inactive
same,Potency,[2],inactive
same,outcome,[3],inactive
same,max response,[4],-11%
same,outcome,[5],inactive
same,outcome,[6],inactive
same,Potency,[7],inactive
same,outcome,[8],inactive
same,Potency,[9],inactive
same,Potency,[10],inactive
same,outcome,[11],inactive
same,Potency,[12],inactive
same,Potency,[13],inactive
same,outcome,[14],inactive
same,outcome,[15],inactive
same,Potency,[16],inactive
same,Potency,[17],inactive
same,outcome,[18],inactive
same,outcome,[19],inactive
CC(C)CCCO,Potency,[1],inactive
same,Potency,[2],inactive
same,outcome,[3],inactive
same,max response,[4],9.91%
same,outcome,[5],inactive
same,outcome,[6],inactive
same,Potency,[7],inactive
same,outcome,[8],inactive
same,Potency,[9],inactive
same,Potency,[10],inactive
same,outcome,[11],inactive
same,Potency,[12],inactive
same,outcome,[14],inactive
same,outcome,[15],inactive
same,Potency,[16],inactive
same,Potency,[17],inactive
same,outcome,[18],inactive
same,Potency,[20],inactive
CCN[C@@H]1C[C@H](N)[C@@H](OC2OC(CN)=CCC2N)[C@H](O)[C@H]1O[C@H]1OC[C@](C)(O)[C@H](NC)[C@H]1O (some centres not stated),cytotoxicity increase,[1],6.9% [at 0.29 µM]
same,"activity change, negative = cytotoxicity",[2],1.34% [at 0.29 µM]
same,"viability change, negative = cytotoxic",[3],0.243% [at 0.29 µM]
same,max response,[4],5.87%
same,activity change,[5],6.99% [at 0.29 µM]
same,cytotoxicity increase,[6],-0.147% [at 0.29 µM]
same,"activity change, negative = cytotoxic",[7],1.75% [at 0.29 µM]
same,cytotoxicity,[8],-2.12% [at 0.29 µM]
same,cytotoxicity increase,[9],-8.46% [at 0.29 µM]
same,"activity change, negative = cytotoxicity",[10],1.44% [at 0.29 µM]
same,cytotoxicity increase,[11],8.84% [at 0.29 µM]
same,cytotoxicity,[12],3.46% [at 0.29 µM]
same,cytotoxicity increase,[13],-3.76% [at 0.29 µM]
same,cytotoxicity increase,[14],-0.876% [at 0.29 µM]
same,"activity change, negative = cytotoxic",[15],0.169% [at 0.29 µM]
same,"activity change, negative = cytotoxicity",[16],3.34% [at 0.29 µM]
same,"activity change, negative = cytotoxicity",[17],0.47% [at 0.29 µM]
same,activity change,[18],1.26% [at 0.29 µM]
same,cytotoxicity increase,[19],3.81% [at 0.29 µM]
CCCCCCC#CC(=O)OC,Potency,[1],inactive
same,Potency,[2],inactive
same,outcome,[3],inactive
same,max response,[4],11.4%
same,outcome,[5],inactive
same,outcome,[6],inactive
same,Potency,[7],inactive
same,outcome,[8],inactive
same,Potency,[9],inactive
same,Potency,[10],inactive
same,Potency,[12],inactive
same,outcome,[14],inactive
same,outcome,[15],inactive
same,Potency,[16],inactive
same,Potency,[17],inactive
same,outcome,[18],inactive
same,Potency,[20],inactive
same,outcome,[19],inactive
CC[N+](CC)(CC(=O)Nc1c(C)cccc1C)Cc1ccccc1 (tested in a mixture with another compound),Potency,[1],inactive
same,Potency,[2],inactive
same,outcome,[3],inactive
same,max response,[4],-5.24%
same,outcome,[5],inactive
same,outcome,[6],inactive
same,Potency,[7],inactive
same,outcome,[8],inactive
same,Potency,[9],inactive
same,Potency,[10],inactive
same,outcome,[11],inactive
same,Potency,[12],inactive
same,outcome,[14],inactive
same,outcome,[15],inactive
same,Potency,[16],inactive
same,Potency,[17],inactive
same,outcome,[18],inactive
same,outcome,[19],inactive
O=C(O)CNC(=O)c1ccc(CO)o1,Potency,[1],inactive
same,Potency,[2],inactive
same,outcome,[3],inactive
same,max response,[4],3.96%
same,outcome,[5],inactive
same,outcome,[6],inactive
same,Potency,[7],inactive
same,outcome,[8],inactive
same,Potency,[9],inactive
same,Potency,[10],inactive
same,outcome,[11],inactive
same,Potency,[12],inactive
same,outcome,[14],inactive
same,outcome,[15],inactive
same,Potency,[16],inactive
same,Potency,[17],inactive
same,outcome,[18],inactive
same,Potency,[20],inactive
same,outcome,[19],inactive
CO/N=C(\C(=O)N[C@@H]1C(=O)N2C(C(=O)O)=C(CSc3nc(=O)c(O)nn3C)CS[C@H]12)c1csc(N)n1,Potency,[1],inactive
same,Potency,[2],inactive
same,outcome,[3],inactive
same,max response,[4],11.9%
same,outcome,[5],inactive
same,outcome,[6],inactive
same,Potency,[7],inactive
same,outcome,[8],inactive
same,Potency,[9],inactive
same,Potency,[10],inactive
same,outcome,[11],inactive
same,Potency,[12],inactive
same,outcome,[14],inactive
same,outcome,[15],inactive
same,Potency,[16],inactive
same,Potency,[17],inactive
same,outcome,[18],inactive
same,outcome,[19],inactive
CC(=O)c1cnccn1,Potency,[1],16.2 µM (active)
same,Potency,[2],inactive
same,outcome,[3],inactive
same,max response,[4],3.82%
same,outcome,[5],inactive
same,outcome,[6],inactive
same,Potency,[7],inactive
same,outcome,[8],inactive
same,Potency,[9],inactive
same,Potency,[10],inactive
same,outcome,[11],inactive
same,Potency,[12],inactive
same,Potency,[13],inactive
same,outcome,[14],inactive
same,outcome,[15],inactive
same,Potency,[16],inactive
same,Potency,[17],inactive
same,Potency,[20],inactive
O=CN(CCO)CCO,Potency,[1],inactive
same,Potency,[2],inactive
same,outcome,[3],inactive
same,max response,[4],-0.597%
same,outcome,[5],inactive
same,outcome,[6],inactive
same,Potency,[7],inactive
same,outcome,[8],inactive
same,Potency,[9],inactive
same,Potency,[10],inactive
same,outcome,[11],inactive
same,Potency,[12],inactive
same,outcome,[14],inactive
same,outcome,[15],inactive
same,Potency,[16],inactive
same,Potency,[17],inactive
same,outcome,[18],inactive
same,Potency,[20],inactive
same,outcome,[19],inactive
Cc1ccc(C(=O)c2ccccc2)cc1,Potency,[1],inactive
same,Potency,[2],inactive
same,outcome,[3],inactive
same,max response,[4],-1.28%
same,outcome,[5],inactive
same,outcome,[6],inactive
same,Potency,[7],inactive
same,outcome,[8],inactive
same,Potency,[9],inactive
same,Potency,[10],inactive
same,outcome,[11],inactive
same,Potency,[12],inactive
same,outcome,[14],inactive
same,outcome,[15],inactive
same,Potency,[16],inactive
same,Potency,[17],inactive
same,outcome,[18],inactive
same,Potency,[20],inactive
same,outcome,[19],inactive
CCCCCCCCCCCCSC,Potency,[1],inactive
same,Potency,[2],inactive
same,outcome,[3],inactive
same,max response,[4],0.729%
same,outcome,[5],inactive
same,outcome,[6],inactive
same,Potency,[7],inactive
same,outcome,[8],inactive
same,Potency,[9],inactive
same,Potency,[10],inactive
same,outcome,[11],inactive
same,Potency,[12],inactive
same,outcome,[14],inactive
same,outcome,[15],inactive
same,Potency,[16],inactive
same,Potency,[17],inactive
same,outcome,[18],inactive
same,Potency,[20],inactive
same,outcome,[19],inactive
CCCCCC(=O)OCCc1ccccc1,Potency,[1],inactive
same,Potency,[2],inactive
same,outcome,[3],inactive
same,max response,[4],5.56%
same,outcome,[5],inactive
same,outcome,[6],inactive
same,Potency,[7],inactive
same,outcome,[8],inactive
same,Potency,[9],inactive
same,Potency,[10],inactive
same,outcome,[11],inactive
same,Potency,[12],inactive
same,outcome,[14],inactive
same,outcome,[15],inactive
same,Potency,[16],inactive
same,Potency,[17],inactive
same,outcome,[18],inactive
same,Potency,[20],inactive
same,outcome,[19],inactive
CO[C@@]1(NC(=O)CSC[C@@H](N)C(=O)O)C(=O)N2C(C(=O)O)=C(CSc3nnnn3C)CS[C@@H]21,Potency,[1],inactive
same,Potency,[2],inactive
same,outcome,[3],inactive
same,max response,[4],-2.75%
same,outcome,[5],inactive
same,outcome,[6],inactive
same,Potency,[7],inactive
same,outcome,[8],inactive
same,Potency,[9],inactive
same,Potency,[10],inactive
same,outcome,[11],inactive
same,Potency,[12],inactive
same,outcome,[14],inactive
same,outcome,[15],inactive
same,Potency,[16],inactive
same,Potency,[17],inactive
same,outcome,[18],inactive
same,Potency,[20],inactive
same,outcome,[19],inactive
